The campaign covered roughly 300,000 compounds. About 480 (0.16%) were called active.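 Rule for the calls: active = inhibition over 29.93%, a cutoff 3 SD above the screen mean, later confirmed by dose response; inconclusive = inhibition over 29.93% but no dose response follow-up; inactive = inhibition at most 29.93% or unconfirmed.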 These entries were drawn from the full list. Potency and affinity values are given separately.
experiment: PhoP-dependent GFP reporter repression – Salmonella Typhimurium, primary screen (AID 1863);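 note: 0% = low Mg2+ inducing control and 100% = high Mg2+ repressing control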; conditions: S. Typhimurium PhoP-regulated promoter GFP reporter, 4 h; at 50 µM; hits give high values

inhibition, inactive:
CNC(=S)Nc1cc(C(F)(F)F)ccc1Cl 4.05%
COc1cc(/C=C/C(=O)O)ccc1O -9.92%
COc1cc(/C=C/C(=O)CC(=O)/C=C/c2ccc(O)c(OC)c2)ccc1O 8.28%
O=C(Cn1c(=O)oc2cc(S(=O)(=O)N3CCCC3)ccc21)Nc1ccccc1Br -3.67%
CCNc1nc(NC(C)C)nc(OCC)n1 -7.28%
CCO[C@@H]1OC(C(=O)N2CCN(Cc3ccc4c(c3)OCO4)CC2)=C[C@H](C2CCCCC2)[C@H]1CCCO 2.5%
CCCCCCCNC(=O)C1(CC2CC(c3cccc(Br)c3)=NO2)CCN(C(=O)OC(C)(C)C)CC1 (configuration not stated) -0.33%
CCCCCCCNC(=O)C1(CC2CC(c3cccc(Br)c3)=NO2)CCN(C(=O)C2CCCC2)CC1 (configuration not stated) 12.9%
CCCCCCCNC(=O)C1(CC2CC(c3ccccc3)=NO2)CCNCC1 (configuration not stated) 0.18%
CCCCCCCNC(=O)C1(CC2CC(c3ccc(Cl)cc3)=NO2)CCN(C(=O)C2(C)CC2)CC1 (configuration not stated) -5.4%
Cc1ccccc1C(=O)Nc1ccccc1NC(=O)c1ccccc1Br -5.42%
CCc1nc(C)cn1S(=O)(=O)c1cc(Br)ccc1OC 1.41%
COC(CNC(=O)C(=O)NCC1OCCN1C(=O)c1ccc(Cl)cc1)OC (configuration not stated) 12.8%
CC(C)C[C@H](NC(=O)N1CCn2c1nc1ccccc12)C(=O)NCc1ccco1 -1.56%
CCn1ncc([N+](=O)[O-])c1C(=O)Nc1ccc(C)c(C)c1 -7.66%
Cc1cc2nc(N)sc2cc1C 3.73%
CN(C)c1ccc2nc3ccc(=[N+](C)C)cc-3sc2c1 -2.55%
CC1(C)Cn2c(nnc2-c2ccccc2)S1 -3.09%
O=c1[nH]c2ccccc2c(O)c1-c1ccccc1 1.77%
CN(C)c1ccc(/C=C/c2ccc3ccccc3n2)cc1 0.11%
CN(C)c1ccc(/C=C/c2cccc[n+]2[O-])cc1 -8.32%
CC[n+]1c(/C=C/c2ccc(OC)c(OC)c2)ccc2ccccc21 -6.54%
CC[n+]1ccccc1/C=C/c1ccc(N(C)C)cc1 -19.2%
CN(CCCS(=O)(=O)[O-])c1ccc(/C=C/c2ccc3ccccc3[n+]2C)cc1 0.91%
C[n+]1c(/C=C/c2ccc(O)cc2)ccc2ccccc21 18.4%
Cc1ccc(-n2ccnc(SCC(=O)NC3CCCC3)c2=O)cc1Cl -4.24%
COc1ccc(OC)c(NC(=O)C2CCN(C(=O)c3cccs3)CC2)c1 2.52%
O=C(c1cc(F)ccc1F)C1CCCN(C(=O)c2ccco2)C1 (configuration not stated) -3.85%
COc1ccccc1N1CCN(C(=O)Nc2cccc(Cl)c2)CC1 -5.86%
Cc1c(OCC(=O)NC(Cc2ccc(Cl)cc2)C(=O)O)ccc2c(-c3ccccc3)cc(=O)oc12 (configuration not stated) -1.09%
COc1cc(/C=C2/CC(C)OC2=O)c([N+](=O)[O-])cc1OC (configuration not stated) 0.79%
Cc1ccsc1C(C(=O)NCc1ccccc1)N(C(=O)c1csnn1)c1ccccc1 (configuration not stated) 12.3%
CCc1c(C)nc(N)c(C#N)c1-c1ccccc1 4.1%
O=C1CC(c2ccccc2)CC(O)=C1C=Nc1ccccc1 (configuration not stated) -10.4%
COc1ccc(C)cc1NC(=O)NNC(=O)C1CCC(C(C)(C)C)CC1 (configuration not stated) -7.11%
CSc1ccc(CN(C)CC(=O)NCc2ccccc2)cc1 -8.5%
O=C(c1cc2nc(-c3ccco3)cc(C(F)(F)F)n2n1)N1CCN(c2ccc(F)cc2)CC1 -5.29%
CCCCCCCCC[n+]1cccc2c3ccccc3ccc21 -3.12%
CCCC[n+]1c2ccccc2cc2ccccc21 20.6%
CCCCC[n+]1cccc2c3ccccc3ccc21 -3.43%
CCCCCCCC[n+]1cccc2c3ccccc3ccc21 0.34%
Cc1cc(-n2cc(Br)c(=O)[nH]c2=O)nc(-c2ccccc2)n1 -4.05%
O=C(C1CCC1)N1CCc2cc(S(=O)(=O)NCCN3CCN(c4ccccc4F)CC3)ccc21 13.8%
Cc1cc(C)cc(NC(=O)CC2NCCNC2=O)c1 (configuration not stated) -1.2%
O=C(CC1CCS(=O)(=O)C1)Nc1ccc[nH]c1=O (configuration not stated) -5.21%
Cc1sc2cc3c(c(C(=O)c4ccccc4)[n+]2c1C)-c1cccc2cccc-3c12 -2.96%
Cc1sc2ccccc2[n+]1CC(=O)c1ccccc1 2.11%
CCn1cc(C(=O)NCCC(C)C)c(=O)c2cc(F)c(N3CCN(C)CC3)cc21 8.97%
CCCNC(=O)c1cn(CC)c2cc(N3CCN(C(=O)c4ccco4)CC3)c(F)cc2c1=O -3.25%
CCn1cc(C(=O)NCC(C)C)c(=O)c2cc(F)c(N3CCN(C(=O)c4ccco4)CC3)cc21 5.43%
CCn1cc(C(=O)N[C@H](C)c2ccccc2)c(=O)c2cc(F)c(N3CCN(C)CC3)cc21 4.39%
CCn1cc(C(=O)NN)c(=O)c2cc(F)c(N3CCN(C)CC3)cc21 3.03%
COc1ccc(CC2(CO)CCN(C(C)COc3ccccc3)CC2)cc1 (configuration not stated) -5.24%
O=C(NC(=S)Nc1ccc(S(=O)(=O)Nc2ncccn2)cc1)c1ccc(Br)cc1 -1.85%
Cc1cccc(NC(=O)c2cc(NC(=O)C3CC=CCC3C(=O)O)ccc2N2CCOCC2)c1 (configuration not stated) 13.8%
CCN(CC(=O)Nc1c(F)cccc1F)C(=O)C1(c2ccccc2)CC1 -5.13%
CCC(=O)c1cn(CC(=O)NCc2cccnc2)c2ccccc12 3.99%
Cc1cc(C)cc(OC(=O)CCN2C(=O)C3C4C=CC(C5CC45)C3C2=O)c1 (configuration not stated) 1.31%
CCOc1ccc2nc(NC(=O)C3CCN(S(=O)(=O)c4cnc[nH]4)CC3)sc2c1 1.27%
CN(C)c1cccc(C(=O)OCC(=O)N2CCc3ccccc3C2)c1 -2.35%
CC1CCN(c2nc3c(c(=O)n(C)c(=O)n3C)n2Cc2ccccc2)CC1 0.23%
O=[N+]([O-])c1ccc(NC(=S)NCC(c2cccnc2)N2CCOCC2)cc1 (configuration not stated) -4.57%
CCCCCNC(=O)c1cn(CC)c2cc(N3CCN(C)CC3)c(F)cc2c1=O 4.54%
CCCCNC(=O)c1cn(CC)c2cc(N3CCN(C(=O)c4ccco4)CC3)c(F)cc2c1=O -7.68%
C/C(=N\OC(=O)c1ccc(F)cc1)c1ccc(F)c(F)c1 -1.74%
O=C(OCc1ccc(COC(=O)c2ccccn2)cc1)c1ccccn1 -1.35%
CCOC(=O)C1CCCN(Cc2sccc2C)C1 (configuration not stated) 7.84%
C[C@H](NC(=O)C1CCN(S(=O)(=O)c2ccccc2)CC1)C(=O)NCc1cccc(C(F)(F)F)c1 -1.18%
COC(=O)n1c(=O)oc2cc(S(=O)(=O)N3CCOCC3)ccc21 7.81%
CN(C)C(=O)CN1C(=O)c2cccc3cccc1c23 8.86%
O=C(Nc1ccc2ncccc2c1)c1cc(Cl)ccc1Cl 0.12%
O=C(NCc1ccccc1)C(c1cccnc1)N(C(=O)c1ccccn1)c1ccc(F)cc1 (configuration not stated) 2.95%
Cc1ccc(S(=O)(=O)N/N=C2\C(=O)C3(C)CCC2C3(C)C)cc1 (configuration not stated) 4.91%
COc1ccc(NS(=O)(=O)c2ccc(NC(=S)NC(=O)c3cccnc3)cc2)nn1 10.7%
COc1nccnc1NS(=O)(=O)c1ccc(NC(=S)NC(=O)c2cccnc2)cc1 36%
NC(=O)c1ccc(NC(=O)COc2coc(CN3CCc4ccccc4C3)cc2=O)cc1 6.56%
COc1ccccc1C(C[N+](=O)[O-])c1c(N)n(C)c(=O)n(C)c1=O (configuration not stated) 2.03%
COc1cc(C(C[N+](=O)[O-])c2c(N)n(C)c(=O)n(C)c2=O)ccc1O (configuration not stated) -4.81%
CC(C)OC(=O)CSc1nnc(CNc2cccc(Cl)c2)n1C -3.82%
CCSc1ccccc1C(=O)Nc1nc2ccccc2c(=O)[nH]1 2.88%
COc1cc2cccc(OC)c(=O)c2c(OC)c1OC -4.09%
COc1cc2cccc(OC)c(=O)c2c(O)c1OC -3.95%
Cc1ccc(-c2nn(-c3ccccc3)cc2C(=O)NCC(c2cccs2)N2CCOCC2)cc1 (configuration not stated) -6.92%
CC(C)CCOP(=O)(c1ccc(N(C)C)cc1)C(O)c1c(Cl)cccc1Cl (configuration not stated) -4.25%
COc1ccc([N+](=O)[O-])cc1NC(=O)C(C)OC(=O)C1CC(=O)N(Cc2ccco2)C1 (configuration not stated) -5.1%
COC(=O)c1ccc(N2C(=O)CC(N3CCOCC3)C2=O)cc1 (configuration not stated) 1.31%
O=C(NN=C1c2ccccc2-c2ccccc21)c1ccccn1 9.9%
COc1ccc2c(c1)C(=NNC(=O)c1ccccn1)c1cc(OC)ccc1-2 -4.06%
Cc1ccccc1CS(=O)(=O)c1ccc(C(=O)N2CCC(C)CC2)cc1[N+](=O)[O-] 1.32%
Cn1c2c(c(=O)n(C)c1=O)C(c1ccc(Br)cc1)Nc1ccccc1O2 (configuration not stated) -10.1%
Cc1ccc(C(C[N+](=O)[O-])n2nc(C)cc2C)cc1 (configuration not stated) 4.29%
Cc1cc(C)n(C(C[N+](=O)[O-])c2ccc(Cl)cc2)n1 (configuration not stated) 16.6%
